Sampled rows, rich in hits. Any-hit rate of the full collection: about 2.3%.
M1 PAM parental: nonselective activator or artifact in parental CHO-K1 calcium assay; ATP EC20, Fluo-8 calcium fluorescence; 0% at ATP EC20, 100% at ATP max; activation, % at 3 µM; 360,000 tested, 0.02% active; AID 602247;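 active = activation above the run cutoff, the mean activation of all test compounds plus 3 SD, cut at about 40% in these data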;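 also: peak over basal fluorescence ratio in a 140 s read after ATP addition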
CHO-K1 Ca antag: M1 antagonist counterscreen hit in parental CHO-K1 cells; ATP-induced calcium, Fluo-8 fluorescence; inhibition, % at 3 µM; 360,000 tested, 0.6% active; AID 602250;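 active = inhibition above a per-plate cutoff, the plate's mean sample inhibition plus 3 SD, cut at about 24% in these data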
CHO-K1 Ca ag: counter-screen for M1 agonists: effect in parental CHO-K1 cells. Fluo-8 calcium fluorescence; scaled to maximal ATP response, vehicle zero. activation, % at 3 µM. 360,000 tested, 0.48% active. AID 602248; in the data active = activation above about 15%;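 also: untransfected CHO-K1 host cells lacking M1 receptor as counterscreen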
M1 antag: blocks human M1 muscarinic receptor. P11229. CHO-K1 hM1, Fluo-8 calcium fluorescence, ACh EC80 antagonist. inhibition, % at 3 µM. 360,000 tested, 1.3% active;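 active = percent inhibition above its own plate's cutoff, namely the mean of that plate's compound wells plus 3 SD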;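 also: peak over basal fluorescence ratio during 140 s after agonist addition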
Target sequence (P11229 whole entry, looked up): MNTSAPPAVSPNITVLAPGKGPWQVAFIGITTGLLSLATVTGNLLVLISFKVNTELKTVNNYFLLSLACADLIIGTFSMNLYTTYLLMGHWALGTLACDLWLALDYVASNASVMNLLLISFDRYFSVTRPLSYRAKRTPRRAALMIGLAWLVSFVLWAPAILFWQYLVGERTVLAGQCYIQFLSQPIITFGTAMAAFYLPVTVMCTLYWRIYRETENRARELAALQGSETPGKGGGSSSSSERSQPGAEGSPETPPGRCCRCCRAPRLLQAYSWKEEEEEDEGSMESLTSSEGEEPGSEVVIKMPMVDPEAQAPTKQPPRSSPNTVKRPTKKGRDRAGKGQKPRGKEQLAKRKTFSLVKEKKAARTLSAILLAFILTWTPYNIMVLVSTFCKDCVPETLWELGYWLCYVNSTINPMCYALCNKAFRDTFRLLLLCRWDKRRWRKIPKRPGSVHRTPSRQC
CHRM1 agonist: activates human CHRM1 receptor. P11229. CHO-K1 hM1, Fluo-8 calcium fluorescence, agonist mode; 0% DMSO, 100% acetylcholine EC100. activation, % at 3 µM. 360,000 tested, 0.33% active. AID 588814;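 active = activation above the run's mean compound activation plus 3 SD, cut at about 16% in these data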;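 also: peak over basal fluorescence ratio within a 140 s kinetic read after compound addition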
CHRM1 PAM: positive allosteric modulators of human M1 muscarinic receptor; P11229; CHO-K1 hM1, Fluo-8 calcium fluorescence, ACh EC20; 0% = ACh EC20, 100% = maximal ACh; activation, % at 3 µM; 360,000 tested, 0.088% active; AID 588819; in the data active = activation above about 19%, passing the limit was not always enough
Numbers stand for hits; 0 = inactive; - = not tested or not shown.

SMILES	M1 PAM parental	CHO-K1 Ca antag	CHO-K1 Ca ag	M1 antag	CHRM1 agonist	CHRM1 PAM
CN(C(=S)Nc1ccc(Oc2ccccc2)cc1)C1CCCCC1	0	0	0	39	0	0
COc1ccccc1/C=C/C(=O)NC(=S)NCC1CCCO1 (stereo not given)	0	0	0	35.5	0	0
COc1ccc(S(=O)(=O)N2CCC(C(=O)N(C)Cc3ccc(C)o3)CC2)cc1OC	0	0	0	0	0	0
O=C1NC(Cc2ccc(O)cc2)c2nc3cc(Cl)ccc3c(=O)n2-c2cc(Cl)ccc21 (stereo not given)	0	0	0	0	0	0
c1ccc(-c2ccc(CN3CCN(c4ncccn4)CC3)cc2)cc1	0	25	0	0	0	0
COc1ccc(NC(=O)C2Cc3c(-c4ccco4)ccnc3O2)cc1OC (stereo not given)	0	0	0	0	0	0
NC(=O)c1nnn(Cc2cc(Cl)c(C(=O)c3ccc(Cl)cc3)c(Cl)c2)c1N	0	0	0	-	-	-
COCCn1c(SCC(=O)N2CCCC2)nc2c(c1=O)SCC2	0	0	0	0	0	0
O=C(CN1C(=O)CCOc2ccccc21)Nc1ccc(Cl)c(S(=O)(=O)N2CCOCC2)c1	0	0	0	0	0	0
CCCCCCN1CC(=O)N2Cc3[nH]c4ccccc4c3C[C@H]2C1=O	0	0	0	0	0	0
COc1cccc(CN(C)C(=O)c2cc(COc3ccc4ncccc4c3)on2)c1	0	43.8	19.3	49.9	0	0
CCc1nc2ccc(C(=O)NC3CCC(C)CC3)cc2nc1CC (stereo not given)	0	0	0	0	0	0
Cc1[nH]c2c(ccc3cccnc32)c1C	0	0	0	0	0	0
C[C@@H]1CN([C@@H](C)CO)C(=O)CCCn2nncc2CO[C@@H]1CN(C)S(=O)(=O)c1ccc(F)cc1	0	0	0	0	0	0
COc1cc2c(cc1OC)CN(C1CCCN(Cc3cc(Cl)ccc3O)C1)CC2 (stereo not given)	0	0	0	0	0	0
COc1ccc(CNCCC(c2ccc(OC(C)C)cc2)C(C)C)cc1OC (stereo not given)	0	0	0	0	0	0
O=C(O)CC(C(=O)OCC1CCCO1)N1CCOCC1 (stereo not given)	0	0	0	0	0	0
COc1ccc(C2NC(=O)C(C#N)=C(S)N2c2cccc(C)c2)cc1OC (stereo not given)	0	0	16	0	0	0
CC(=O)OC1C2CCC1C([N+]1(C)CCCCC1)CC2 (stereo not given)	0	0	0	0	0	0
CCOC(=O)c1csc(NC(=O)CCS(=O)(=O)c2ccc(Cl)cc2)n1	0	0	0	0	0	0
O=S(=O)(c1ccc(N2CCCC2)nc1)N1CCCC1	0	0	0	0	0	0
CCN(CC)C1CCN(C(=O)c2cc(COc3ccc(-n4cncn4)cc3)on2)C1 (stereo not given)	0	0	0	42	0	0
CCC(=O)c1ccccc1OCCCN1CCC(Cc2ccccc2)CC1	0	0	0	92	0	0
Cc1sc2ncnc(Nc3ccccc3)c2c1C	0	0	0	0	0	0
COc1ccc(C2=Cc3ccc(OC(C)=O)cc3OC2)cc1	0	0	0	0	0	0
SMILES	M1 PAM parental	CHO-K1 Ca antag	CHO-K1 Ca ag	M1 antag	CHRM1 agonist	CHRM1 PAM
O=C1NCCN1CCNc1nc(NCc2ccccc2)nc2ccsc12	0	27.3	32.2	69.5	47.1	0
CCOC(=O)c1ccc(Nc2ncnc3nc[nH]c23)cc1	0	0	0	0	0	0
Cc1ccc(C(C)C)c(OCCCn2ccnc2C)c1	0	0	0	100	0	0
CC(C)(C)c1cc(CCC(=O)NNC(=S)NC(=O)c2ccccc2)cc(C(C)(C)C)c1O	0	30	56	49	81	0
CCOc1cccc(CN2CCC(Oc3ccc(C(=O)NCc4ccccn4)cc3)CC2)c1	0	0	0	77	0	0
CN(C)c1ccc(C(C(=O)NCC2CCCO2)N(Cc2ccccc2)C(=O)c2snc(C(N)=O)c2N)cc1 (stereo not given)	0	0	0	26	0	0
C=CCN(CC=C)CCCOc1ccccc1C(=O)OC	0	0	0	0	0	0
CCOC(=O)C1CCCN(CCC(=O)Nc2ccc(Br)c(C)c2)C1 (stereo not given)	0	0	0	0	24	0
Cc1c(N=CN2CCOCC2)c(=O)n(C)c(=O)n1C	0	0	17	0	0	0
CN(C)CCNC(=O)/C=N/O	0	0	0	0	26	0
CN(C)S(=O)(=O)c1ccc(NC(=O)CSc2nnc(-c3ccco3)n2N)cc1	0	0	0	0	0	0
CCCn1c(N)c(N(CCOC)C(=O)c2ccc([N+](=O)[O-])cc2Cl)c(=O)[nH]c1=O	0	0	0	0	0	0
CCn1c(SC)nnc1C1CCCN(CC(=O)Nc2ccccc2N2CCOCC2)C1 (stereo not given)	0	0	0	0	0	0
Cc1coc2cc3oc(=O)c(CCC(=O)NC4CC4)c(C)c3cc12	0	27.9	0	31.4	0	0
Cc1ccc(C(C)C)c2c1C(c1ccc3c(c1)OCO3)CC(=O)O2 (stereo not given)	0	0	0	0	20.6	0
CN(CCC#N)C(=O)COC(=O)c1ccc(CNS(=O)(=O)c2ccc(F)c(Cl)c2)cc1	0	0	0	0	0	0
CSc1nc(Cl)c(Br)c(Nc2c[nH]c(=O)[nH]c2=O)n1	0	0	0	0	0	0
Cc1ccc(OCc2cn3cccnc3n2)cc1	0	67	95	0	0	0
CN(C)[C@@H]1CCC[C@H]1OC(=O)C(c1ccccc1)c1ccccc1	0	0	0	92	0	0
CCOc1ccc2ncc(S(=O)(=O)c3ccc(C)cc3)c(N3CCC4(CC3)OCCO4)c2c1	0	0	0	34.5	0	0
CCOC(=O)C1CCCN(C(=O)c2cccc(NC(=O)C(CC)CC)c2)C1 (stereo not given)	0	24	0	0	0	0
CCCCOCCCNc1ncnc2c1[nH]c1ccccc12	0	29.6	0	35.3	0	0
CC(=O)Nc1cccc(C(=O)N2CCN(S(=O)(=O)c3ccc(C4CCCCC4)cc3)CC2)c1	0	0	0	0	0	0
COc1ccc(CN(CC(=O)NCC2CCCO2)C(=O)CCC(=O)Nc2nccs2)cc1 (stereo not given)	0	0	0	0	0	0
O=[N+]([O-])c1ccccc1/C=C/CN1CCCCC1	0	0	0	45	0	0
Clc1ccc(CSc2nnc(NC3=NCCCCC3)s2)cc1	0	0	0	33	0	0
CC(C)CCNC(=O)CN(CC1CCCO1)C(=O)CCC(=O)Nc1nccs1 (stereo not given)	0	0	0	0	0	20.0
CC1(C)CC(=O)c2ccc(OCc3ccc([N+](=O)[O-])cc3)cc2O1	0	30	0	0	0	0
Clc1ccc(C(c2cccs2)N2CCNCC2)cc1 (stereo not given)	0	0	0	45	0	0
OC(C#CCN1CCOCC1)(c1ccccc1)C1CC1 (stereo not given)	0	0	0	0	0	0

From PubChem
